HCMV antiviral: human cytomegalovirus inhibition. HFF cells, HCMV-luciferase reporter, 72 h; active compounds read low. activity change, negative = inhibition, % at 57.5 µM. actives 4.5% (n = 410,000); in the data active means activity change below about -60%; inconclusive means no clear call, values can overlap the other calls; inactive means above about -39%
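Two-dose cell screen: HFF monolayers treated with compounds and infected with luciferase-expressing HCMV at 1 PFU/cell, 72 h at 37C, then lysed for luciferase measurement.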
VACV mCherry inh: vaccinia inhibition (mCherry reporter) | Vaccinia virus mCherry reporter infection, fluorescence | Potency, µM (doses to about 36.5 µM), hits mostly inhibitors | actives 0.63% (n = 310,000); calls by dose curve; tested in A549 cells; further: nearly all actives have a fitted effect of over 35% in size
FMDV antiviral: blocks foot and mouth disease virus; Potency, µM (series often up to 57.9 µM), usual class: inhibitors; FMDV antiviral cell-based qHTS; actives 1.2% (n = 410,000); AID 1159524; calls by dose curve; tested in HEK293T cells; further: read-out not given here; nearly all actives have a fitted effect of over 45% in size
Vaccinia Venus: vaccinia inhibition (Venus reporter) | Vaccinia virus Venus reporter expression, fluorescence | actives 0.46% (n = 330,000) | Potency, µM (top dose mostly 36.5 µM), usual class: inhibitors; calls by dose curve; tested in A549 cells; further: nearly all actives have a fitted effect of over 30% in size
HCV inhibitor: inhibitors of hepatitis C virus infection; Huh7.5.1 HCVcc-Cre infection, luciferase reporter, 44 h; Potency, µM (doses to about 41.8 µM), most hits filed as inhibitors; actives 3.4% (n = 340,000); AID 651820; active means well fitted inhibition curve with a large enough effect; inconclusive means small, poorly fitted or top-dose-only effect, or another doubt; inactive means no such curve, though single readings can be large or run the other way
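Reporter virus HCVcc-Cre (~0.5 moi) infects cells exposed to compound; seeding density 1,000 cells/well with 4 h settling beforehand. Luminescence, 15 sec read, taken 44 h post-infection following a 15 min RT substrate incubation.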
Each line names hits and unclear results; the compound was inactive in the other large screens. Most compounds without a hit are left out; they make up all but 7.3% or so of the library.

NC(=O)c1ccsc1NC(=O)CN1C(=O)NC2(CCCCC2)C1=O	HCMV antiviral -105 (no result: VACV mCherry inh, Vaccinia Venus)
COc1ccc(Nc2nc(N3CCOCC3)nc(N3CCOCC3)n2)cc1Cl	HCV inhibitor 10µM
NC(=O)CSc1nc2scc(-c3ccc(Cl)cc3)c2c(=O)n1Cc1ccccc1	HCMV antiviral inconclusive
CC(=NNC(=S)N1CCCCC1)c1cccc(C)n1	VACV mCherry inh 0.32µM, Vaccinia Venus inconclusive
CCc1ccc(S(=O)(=O)NCc2cccs2)cc1	HCMV antiviral -66.4
CC(C)CC1Nc2ncnc(N3CCN(c4ccccn4)CC3)c2N(Cc2ccc(Br)cc2)C1=O (configuration not stated)	Vaccinia Venus inconclusive, HCV inhibitor 25.1µM
CCCCN(CC)Cc1ccc(CNC(=O)Nc2ccc(OCC)cc2)o1	HCV inhibitor 12.6µM (no result: VACV mCherry inh, Vaccinia Venus)
CCOc1ccc(NC(=O)N2CCN(c3nc4ccccc4s3)CC2)cc1	HCMV antiviral inconclusive, FMDV antiviral inconclusive, HCV inhibitor inconclusive (no result: VACV mCherry inh)
CCCCCCc1nc2ccccc2c(=O)n1NC(=O)c1c(O)c2c(n(CC(C)C)c1=O)CCCC2	HCMV antiviral -93
COc1cccc(C(=O)Nc2ccc(NC(=O)c3ccc(C(C)(C)C)cc3)cc2)c1	HCMV antiviral -97 (no result: HCV inhibitor)
CC[C@]1(O)CC(O[C@@H]2CC(N(C)C)C(O)C(C)O2)c2c(cc3c(c2O)C(=O)c2c(O)cccc2C3=O)C1C(=O)OC (some centres not stated)	none (no result: HCMV antiviral, HCV inhibitor)
O=C(Nc1ccc(S(=O)(=O)NCc2cccnc2)cc1)c1ccccc1Cl	HCMV antiviral inconclusive, FMDV antiviral inconclusive, HCV inhibitor 8.91µM
C[C@@H]1O[C@@H](O[C@H]2C[C@@H](O)[C@]3(CO)[C@H]4[C@H](O)C[C@]5(C)[C@@H](C6=CC(=O)OC6)CC[C@]5(O)[C@@H]4CC[C@]3(O)C2)[C@H](O)[C@H](O)[C@H]1O	VACV mCherry inh 0.5µM, FMDV antiviral inconclusive, Vaccinia Venus 0.63µM, HCV inhibitor 2.2µM (no result: HCMV antiviral)
Cc1cc(C)n2nc(CNS(=O)(=O)c3ccc(CC(C)C)cc3)nc2n1	none
COC(=O)c1c(N)sc(C(=O)NCCc2ccccc2)c1C	HCMV antiviral inconclusive, FMDV antiviral 6.31µM, HCV inhibitor inconclusive
COC(=O)C1CCN(Cc2ccc3c(c2)CN(C(=O)c2ccc4nc(C)c(C)nc4c2)CCO3)CC1	none (no result: HCMV antiviral, HCV inhibitor)
C/C(CC1(O)C(=O)N(C)c2ccccc21)=N\O (configuration not stated)	HCMV antiviral inconclusive
Cc1ccc(C2NC(=S)NC3=C2C(=O)CCC3)cc1 (configuration not stated)	none
CC(C)(C)OC(=O)NCc1ccc(CNC(=O)c2nc[nH]c2C(=O)NCc2ccccc2)cc1	FMDV antiviral inconclusive, HCV inhibitor inconclusive
CCOc1ccc(C(=O)NCCC2=CCCCC2)cc1OCC	HCV inhibitor 5.01µM
NC(=S)NCc1cccnc1	none (no result: VACV mCherry inh, Vaccinia Venus)
CCNS(=O)(=O)c1ccc(CCC(=O)O)cc1	HCV inhibitor 10µM
CCC[C@H]1NC(=O)[C@H](C)N(C)C(=O)C(C)(C)C(=O)C(C)NC(=O)[C@H](Cc2ccc(OC)cc2)N(C)C(=O)[C@H](C(C)C)N(C)C(=O)CNC(=O)[C@H](CC(C)C)N(C)C(=O)CNC(=O)[C@H]([C@@H](C)CC)OC(=O)[C@H]1C (some centres not stated)	VACV mCherry inh inconclusive, Vaccinia Venus 0.316µM, HCV inhibitor 0.562µM (no result: HCMV antiviral)
CN1CCN(C(c2ccc(C(F)(F)F)cc2)c2ccc3cccnc3c2O)CC1 (configuration not stated)	HCMV antiviral -97, VACV mCherry inh inconclusive, HCV inhibitor 11µM
CSc1ccc(CNCCCN(C)C)cc1	HCV inhibitor 5µM
O=C(CSc1nc(Nc2ccccc2)nc(N2CCOCC2)n1)Nc1ccc([N+](=O)[O-])cc1	HCV inhibitor 11µM (no result: VACV mCherry inh, Vaccinia Venus)
O=C(Nc1ncc(Cc2cccc(Cl)c2)s1)c1cccs1	Vaccinia Venus inconclusive, HCV inhibitor 22.4µM
COc1ccc(/C=C/C(=O)c2cc(F)ccc2OC(=O)c2ccc(OC)c(OC)c2)cc1OC	FMDV antiviral inconclusive (no result: VACV mCherry inh, Vaccinia Venus)
CCNC(=O)NC1c2ccccc2CSc2ccccc21 (configuration not stated)	none
CCCN(CC(=O)Nc1cc(Cl)cc(Cl)c1)CC(=O)Nc1ccc(F)c(F)c1F	HCMV antiviral -87.3, VACV mCherry inh inconclusive, Vaccinia Venus inconclusive, HCV inhibitor inconclusive
CC(C)n1ncc2c(C(=O)Nc3ccccc3SCC(N)=O)cc(C3CC3)nc21	none (no result: HCV inhibitor)
O=S(=O)(c1ccccc1)c1c2c(cc3ccc(Cl)cc13)CCC2	none (no result: VACV mCherry inh, FMDV antiviral, Vaccinia Venus, HCV inhibitor)
CCCCCCn1c(N2CCC(C)CC2)nc2c1c(=O)[nH]c(=O)n2C	FMDV antiviral 20µM (no result: VACV mCherry inh)
CN(C)c1ccc(C(I)C(I)c2ccnc3ccccc23)cc1 (configuration not stated)	none (no result: HCMV antiviral, FMDV antiviral, HCV inhibitor)
COc1cccc(Nc2nc(-c3cccs3)nc3ccccc23)c1	Vaccinia Venus inconclusive, HCV inhibitor inconclusive
O=C1N(Cc2cccc(Cl)c2)C[C@@H]2C[C@@H](c3cccn3-c3ccccn3)N3CCC[C@@]123	HCV inhibitor 6.31µM
CCOC(=O)C(=O)N1CCC(Cc2ccccc2)CC1	none
COc1ccc2c(c1)C(=O)C(=O)N2CCS(=O)(=O)c1ccccc1	HCMV antiviral inconclusive (no result: VACV mCherry inh, Vaccinia Venus)
Cc1ccc(NC(=S)NCCSc2ccc(Cl)cc2)c(C)c1	HCMV antiviral -83.6, HCV inhibitor inconclusive
CC(=O)Nc1ccc(-c2csc(NC(=O)CN3C(=O)NC4(CCCC4)C3=O)n2)cc1	HCV inhibitor inconclusive
CNC(=O)c1cc(S(=O)(=O)NCc2ccncc2)ccc1OC	HCMV antiviral inconclusive (no result: VACV mCherry inh, Vaccinia Venus)
CCOC(=O)C1=C(Cc2ccc(Cl)cc2)C(=O)c2ccccc2C1=O	FMDV antiviral inconclusive, HCV inhibitor 11µM (no result: HCMV antiviral)
Cc1cc(C)n2nc(SCC(=O)c3cc(C)n(-c4cc(C)on4)c3C)nc2n1	HCMV antiviral inconclusive, FMDV antiviral inconclusive, Vaccinia Venus inconclusive, HCV inhibitor 4.47µM
O=C1c2ccccc2C(=O)c2cc(N3CCCCC3)ccc21	FMDV antiviral 10µM, HCV inhibitor inconclusive
CN(C)c1ccc(N=Nc2ccccc2)cc1	none (no result: HCMV antiviral, FMDV antiviral, HCV inhibitor)
O=C(c1ccc(Cl)c(Cl)c1)N1CCC(=O)N([C@H](COCc2cccc(C(F)(F)F)c2)Cc2ccccc2)CC1	none (no result: HCV inhibitor)
COc1c(Cl)cc(Cl)cc1/C=C/C(=O)c1ccc(NC(=O)c2cccs2)cc1	HCMV antiviral -99.0, VACV mCherry inh 11.2µM, Vaccinia Venus 10µM, HCV inhibitor 14.1µM
Nc1c(N=Nc2ccc([N+](=O)[O-])cc2)c(S(=O)(=O)O)cc2cc(S(=O)(=O)O)c(/C=C/c3ccccc3)c(O)c12	VACV mCherry inh inconclusive (no result: HCMV antiviral, FMDV antiviral, HCV inhibitor)
CCOc1ccc(NC(=O)CN(C)C(=O)CC2CCCCC2)cc1OCC	HCMV antiviral -68, HCV inhibitor inconclusive (no result: VACV mCherry inh, Vaccinia Venus)
CC(C)(C)c1ccc(C(=O)N2CCN(c3nc4ccccc4o3)CC2)cc1	FMDV antiviral inconclusive, HCV inhibitor 10µM
CCCCn1c(N2CCC(Cc3ccccc3)CC2)nc2c1c(=O)[nH]c(=O)n2C	FMDV antiviral 28µM, Vaccinia Venus inconclusive, HCV inhibitor 35µM (no result: VACV mCherry inh)
O=C(COC(=O)c1cccc(OC(F)F)c1)NCC1CCCO1 (configuration not stated)	none
O=C(NCc1ccco1)c1ccc(-c2ccc(F)c(F)c2)c2ccoc12	none (no result: HCV inhibitor)
CCNc1ccc(Br)cc(C(=O)/C=C/c2ccc(Cl)cc2Cl)c1=O	HCMV antiviral -103, FMDV antiviral inconclusive, HCV inhibitor 8.9µM (no result: VACV mCherry inh, Vaccinia Venus)
CCOC(=O)C(NC(=O)CCl)(Nc1sc(C)c(CC)c1C#N)C(F)(F)F (configuration not stated)	HCMV antiviral inconclusive, VACV mCherry inh 10µM, FMDV antiviral inconclusive, Vaccinia Venus inconclusive, HCV inhibitor inconclusive
COc1ccc(CNC(=O)c2cc(S(=O)(=O)N3CCCCC3)ccc2Cl)cc1OC	HCMV antiviral -64.2, FMDV antiviral 14.1µM, HCV inhibitor 11.2µM
